# From PubChem BioAssay AID1851 (National Center for Advancing Translational Sciences (NCATS), 2009)
# The campaign covered roughly 16,000 compounds. About 2,600 (16%) were called active. Inconclusive results (about 20%) are left out. Not all results are given here. Unmarked numbers belong to inactive results. Calls follow the shape of the dose curve; as a rule, active = well fitted curve in the direction sought with a large enough effect; inconclusive = small, poorly fitted or top-dose-only effect, or effect the other way; inactive = no such curve, though single readings can be large or run the other way.
# Molecular target: Cytochrome P450 2D6 (Homo sapiens) (UniProt P10635)
# Sequence (P10635 whole entry, looked up): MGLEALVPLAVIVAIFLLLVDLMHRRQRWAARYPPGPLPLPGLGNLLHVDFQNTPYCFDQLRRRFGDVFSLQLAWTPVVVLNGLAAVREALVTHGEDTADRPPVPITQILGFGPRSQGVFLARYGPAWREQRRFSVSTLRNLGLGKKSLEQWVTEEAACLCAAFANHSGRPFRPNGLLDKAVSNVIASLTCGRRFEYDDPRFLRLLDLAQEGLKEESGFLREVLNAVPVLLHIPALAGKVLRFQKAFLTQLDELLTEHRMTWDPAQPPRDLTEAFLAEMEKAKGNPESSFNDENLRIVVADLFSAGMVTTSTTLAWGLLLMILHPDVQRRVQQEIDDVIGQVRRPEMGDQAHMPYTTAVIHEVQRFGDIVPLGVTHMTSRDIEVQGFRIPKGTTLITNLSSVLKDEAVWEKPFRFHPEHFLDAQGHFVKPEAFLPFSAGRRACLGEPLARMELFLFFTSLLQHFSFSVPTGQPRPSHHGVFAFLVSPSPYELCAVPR
# Experiment: Cytochrome panel assay with activity outcomes
# Conditions: recombinant CYP, pro-luciferin dealkylation, luminescence, p450-cyp2d6; series mostly up to 57.1 µM; activity, negative = inhibition: at the top concentration
# % is scaled to controls: 0 for no effect and ±100 for the full control effect.
Compound,AC50,"activity, negative = inhibition"
CCOC(=O)c1cnn(CCOC(=O)C(C)(C)C)c1NC(=O)C(C)(C)C,–,-4.94%
CCC(=O)Nc1c2c(nc3c1CCC3)CCCC2,–,-7.06%
C[N+]1(C)CCc2cc(O)c(O)cc2[C@H]1Cc1ccc(O)c(O)c1,–,-2.15% [at 11.4 µM]
c1ccc(/C(=N/Nc2nc3ccccc3s2)c2ccccn2)cc1,–,-1.95% [at 11.4 µM]
Clc1ccc([C@H](Cn2ccnc2)OCc2csc3c(Cl)cccc23)c(Cl)c1,5.01 µM (active),–
COC(=O)C1C(=O)C2=C(CC1C)NC(=O)CC2c1cccc(C)c1 (stereo unspecified),–,0.378%
COCCNC(=O)c1onc(CSc2cccc(Cl)c2)c1C(=O)O,–,17.7%
CCc1cccc(N(C)C(N)=Nc2cccc3ccccc23)c1,0.2 µM (active),–
Cc1ccc(S(=O)(=O)Nc2ccc(=O)n(Cc3ccc(Cl)c(Cl)c3)c2)cc1,3.98 µM (active),–
COc1cc(C(=O)N2CCN(C(=O)c3ccccc3)CC2)cc(OC)c1OC,–,-0.531%
Cc1ccc(S(=O)(=O)O[C@H]2C[C@@H](C(C)(C)C)CC[C@@H]2c2ccccc2)cc1,–,-9.43% [at 11.4 µM]
CCNc1ncc2ncc(=O)n(C[C@H]3CCCO3)c2n1,–,-8.66%
CCc1ccccc1NC(=O)c1ccc(-n2c(C)ccc2C)cc1,–,-24.8%
COc1cc2c(C(=O)NCc3ccc(C)o3)cn(CC(C)C)c(=O)c2cc1OC,–,-14.4%
COc1ccccc1NC(=O)Cn1cncc1-c1ccc([N+](=O)[O-])cc1,–,-5.83%
COc1ccc(OC)c(C2CC(=O)C3=C(C2)NC(=O)CC3c2ccc(O)c(OC)c2)c1 (stereo unspecified),–,-26.8%
Cc1c(NC(=O)C23CC4CC(CC(C)(C4)C2)C3)c(=O)n(-c2ccccc2)n1C,–,10.1%
Cc1cccc(NC(=O)C2(c3ccccc3)CC2(Cl)Cl)c1 (stereo unspecified),17.8 µM (active),–
O=C(c1ccncc1)N1CCC2(CC1)CN(c1ccccc1)C2,7.94 µM (active),–
CS(=O)(=O)N1CCC[C@@]2(CCN(c3ccccn3)C2)C1,–,-4.03%
O=C(Cn1ccnc1[N+](=O)[O-])NCCO,–,2.93% [at 25.6 µM]
O=c1c2ccccc2sc2c(CO)ccc(NCCN3CCCCC3)c12,1.26 µM (active),–
COCc1nnc(NC(=O)c2ccc(S(=O)(=O)N3CCCCCC3)cc2)o1,–,13.5%
COc1cc(OC)cc(C(=O)NC(=S)Nc2ccc(Cl)c(C(=O)O)c2)c1,–,-13.6%
COC(=O)c1c(C)nc2ccccc2c1C(=O)O,–,8.63%
c1ccn(-c2ccc(N3CCOCC3)cc2)c1,–,-19.4%

Compound,AC50,"activity, negative = inhibition"
COc1cccc(/C=c2/s/c(=C(\C#N)C(=O)N3CCOCC3)n(-c3ccccc3)c2=O)c1,–,21.4%
Cn1cccc1C(=O)N1CCC2(CC1)CCN(c1ccccc1)CC2,–,9.63%
O=C(O)CN=C1NC2(CCCC2)Cc2ccccc21,–,6.94%
COc1ccc(CNc2ncncc2-c2cccc(C#N)c2)c(OC)c1,5.01 µM (active),–
O=S(=O)(c1ccccc1)N1CCC[C@@]2(CCN(C(c3ccccc3)c3ccccc3)C2)C1,0.631 µM (active),–
Clc1ccccc1C(Nc1ncccn1)Nc1ncccn1,–,1.87% [at 11.4 µM]
CC(=O)c1cccc(NC(=O)CCC2CCCC2)c1,–,-17.5%
CCCCS(=O)(=O)NC1=NCN(Cc2ccco2)CN1,–,-3.88%
Cc1cc(C(=O)C(=O)NC(C)C)c(C)n1-c1ccc([N+](=O)[O-])cc1,–,18.9%
Cn1c(=NC(=O)CCl)sc2ccccc21,–,-4.21%
CCOC(=O)c1ccc(N2C(=O)CC(Nc3ccc(CCO)cc3)C2=O)cc1 (stereo unspecified),–,-5.73%
Cc1cccc(/C=N\Nc2cn[nH]c(=O)c2Cl)c1,–,-13%
O=C(O)NCC1CCCCC1 (tested in a mixture with another compound),3.98 µM (active),–
CCCc1nnc(SCC(=O)N2CCCC(C)C2)n1CC1CCCO1 (stereo unspecified),–,11.4%
Cc1ccc(S(=O)(=O)N/N=C/c2ccc(OC3CSC3)cc2)cc1,–,5.99%
COCCCN1C(=O)C(=O)/C(=C(/O)c2ccc(OC(C)C)c(C)c2)C1c1ccncc1 (stereo unspecified),inactive,–
CC(=O)N1CCN(C(=O)CC2OC(=O)c3ccccc32)CC1 (stereo unspecified),–,-24.1%
COc1ccc2nc(NCN3C(=O)c4ccccc4C3=O)sc2c1,–,-19.6% [at 11.4 µM]
CC(c1ccccc1C(O)c1ccccc1)N(C)C (stereo unspecified),–,-28.5%
CCCCC(=O)Nc1sc2c(c1C(=O)OCC)CCC(C=O)=C2Cl,–,-29.2%
Cc1ccc2nc(C3CCCN(C(=S)Nc4ccccc4C)C3)[nH]c2c1 (stereo unspecified),2 µM (active),–
Cc1noc(C)c1C(=O)N1CCC[C@@]2(CCN(C(=O)NC(C)C)C2)C1,–,3.36%
Cc1ccc2nc(SCC(=O)c3ccc4c(c3)OCO4)[nH]c2c1,4.47 µM (active),–
O=[N+]([O-])c1cccc(-c2nc(-c3ccncc3)no2)c1,–,-23.6%
CCCc1nnc(SCC(=O)N2CCCCC2C)n1CC1CCCO1 (stereo unspecified),–,9.36%
Cc1ccc2nc(-c3ccc(NC(=O)c4ccc(N)cc4)c(S(=O)(=O)O)c3)sc2c1,–,10.5% [at 11.4 µM]

Compound,AC50,"activity, negative = inhibition"
CC(C)c1ccc(NC(=O)N(CCc2nc3ccccc3[nH]2)C2CCCC2)cc1,2.51 µM (active),–
N=C(N)SCCCN,–,-11.8% [at 11.4 µM]
Cc1ccc(OCC(=O)NNC(=O)c2cc3ccccc3o2)cc1C,–,16.4%
CSc1nnc(-c2cc3c(-c4ccccc4)nn(C)c3s2)n1C,–,0.173%
CC(=O)OC[C@@H]1O[C@H](C/C=N\OC[C@@H](O)COCc2ccco2)C=C[C@@H]1OC(C)=O,–,-5.26% [at 11.4 µM]
CCOC(=O)CSc1n[nH]c(NC(=O)c2cccc(C)c2)n1,–,12%
Cn1c2c(c(=O)n(C)c1=O)C(C(F)(F)F)(C(F)(F)F)N=C(c1ccc(Cl)cc1)N2,–,18.2%
COc1cccc(NC(=O)CSc2nc3ccccc3cc2Cc2ccccc2)c1,–,-12.4%
CNc1nc(-c2cccc(NS(C)(=O)=O)c2)nc2ccccc12,–,-8.43%
CNc1ccnc(-c2ccccc2C)n1,–,-4.81%
COc1ccc2nc(N)sc2c1,–,-5.21%
Cc1ccc(Sc2nc(-c3ccccc3)ccc2C#N)cc1,–,14.4%
CC(C)(C(=O)c1cccnc1)c1cccnc1,–,-0.587% [at 25.6 µM]
Nc1cc(=O)[nH]c(N)n1,–,5.2%
O=C1CCCC=C1[C@@H](O)C1CCCCC1,–,11.1% [at 11.4 µM]
CCCCCCCC/C=C\CCCCCCCC(=O)N[C@@H](CO)Cc1ccc(O)cc1,0.126 µM (active),–
O=C(O)c1cc2cc(OCc3ccccc3)ccc2[nH]1,–,-1.31%
CC1(C)CC(=O)C2=C(C1)N(c1ccc(F)cc1)C(N)=C(C#N)C2c1cccs1 (stereo unspecified),–,-3.42%
O=C(c1cccc(F)c1)N1CCC[C@@]2(CCN(c3ccncc3)C2)C1,–,-2.32%
CCc1cc2c(Sc3nc4ccccc4s3)ncnc2s1,–,-1.72%
CC(=O)N(/N=C1\Sc2ccccc2C1=O)c1ccccc1C,–,14.4%
O=C(NCC1CCCO1)c1cc(-c2ccc(Cl)cc2Cl)on1 (stereo unspecified),–,-13.5%
Cc1ccc(CN2C(=O)CCC2C(=O)NCc2cccnc2)cc1 (stereo unspecified),–,-15.9%
O=S(=O)(O)c1ccc2cc(N=Nc3cc(S(=O)(=O)O)c4cccnc4c3O)ccc2c1,–,-2.47% [at 11.4 µM]
CC(=O)Nc1cccc(NC(=O)C2CCCN2C(=O)Nc2ccccc2C)c1 (stereo unspecified),–,-10.4%
Cc1nc(N/N=C/c2ccccc2)nc(N(C)c2ccccc2)c1[N+](=O)[O-],–,4.53%

Compound,AC50,"activity, negative = inhibition"
O=c1oc2cc(Oc3ccc(C(F)(F)F)cc3[N+](=O)[O-])ccc2c2c1CCCC2,–,20.1%
CC(C)CN1CC[C@@]2(CCCN(C(=O)c3cc(C(F)(F)F)cc(C(F)(F)F)c3)C2)C1,–,-14.7%
O=[N+]([O-])c1ccc(N2CCN(Cc3ccccc3)CC2)c(S(=O)(=O)N2CCOCC2)c1,–,-18.2%
CCCCOC(=O)CSCC(=O)Nc1cc(C)on1,–,14.5%
COc1cc2c(cc1OC)C(C(=O)Nc1ccc3c(c1)OCCO3)C(c1cccnc1)N(C)C2=O (stereo unspecified),–,0.677%
Cc1ncsc1C(=O)N1N=C2/C(=C/c3ccccc3)CCCC2C1c1ccccc1 (stereo unspecified),–,3.61%
CCN(CC)CCN1C(=O)C(=O)/C(=C(/O)c2ccc(OC)cc2)C1c1cccs1 (stereo unspecified),14.1 µM (active),–
[N-]=[N+]=NC[C@@H]1O[C@@H](n2cnc3c(N)ncnc32)[C@@H]2O[C@@H]21,–,3.12% [at 11.4 µM]
CO[C@H]1COC(=O)[C@H](C)NC(=O)C/C=C\[C@@H](C)[C@@H](NS(=O)(=O)c2ccc(C)cc2)COC(=O)C/C=C\[C@@H]1C,–,6.92% [at 11.4 µM]
CCCN(CCO)Cc1ccc(F)c(Br)c1,7.94 µM (active),–
CN(C)Cc1ccccc1-c1cc(Nc2ccccc2)ncn1,12.6 µM (active),–
COC(=O)CSc1ccc2nnc(-c3ccc(F)cc3)n2n1,–,17.6%
COc1ncc2nc(-c3ccc(F)cc3)c(=O)n(C)c2n1,–,-2.72%
COc1cccc([C@@H]2Oc3ccc(OC)cc3/C(=N/O[C@@H](C)c3cn([C@H]4COC[C@H]4O)nn3)[C@@H]2O)c1,–,-18.2% [at 11.4 µM]
COc1ccccc1CNc1cc(-c2cccnc2)ncn1,5.01 µM (active),–
CCC(=O)NC(=S)Nc1ccc(S(=O)(=O)NC(C)=O)cc1,–,21.6%
O=C(O)CCC(=O)c1ccc(Cl)cc1,–,11.7% [at 11.4 µM]
CCCc1cc2c(n1CCc1ccc(Cl)cc1)C(C)C1CN(C(=O)c3ccccc3)C(C)(C(=O)OC)C21 (stereo unspecified),5.01 µM (active),–
CCCn1nnnc1-c1cccc(Cl)c1,–,20.1%
COc1cc(OC)c(C2N(c3cc(C)on3)C(=O)C3CCCN32)cc1OC (stereo unspecified),inactive,–
COC(=O)N1CCC2(CC1)CCN(c1ccncc1)CC2,–,3.16%
CCOc1ccc(-c2nn(-c3ccccc3)cc2/C=C2\SC(N)=NC2=O)cc1C,–,-9.88%
O=C(N[C@@]1(C(=O)O)C[C@@H]1c1ccccc1)c1ccccc1,–,11.3% [at 11.4 µM]
